KB-3-1 tox: qHTS assay for MDR1-selective chemotherapeutics: Primary screen using the parental adenocarcinoma cell KB-3-1; KB-3-1 viability, CellTiter-Glo ATP luminescence, 72 h; Potency, µM (top dose mostly 46.1 µM), usual class: cytotoxic; 1.4% of 400,000 active; also: nearly all actives have a fitted effect of over 60% in size
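KB-3-1 cells, DMEM (no phenol red) + 10% FBS; compound by pin transfer, 72 h, 37 °C. Readout: CellTiter-Glo luminescence after 10 min. Data normalized, curve-fitted.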
KB-V1 cytotox: qHTS assay for MDR1-selective chemotherapeutics: Primary screen using the drug-selected MDR subline cells KB-V1. KB-V1 MDR cells viability, CellTiter-Glo, 72 h. 3.4% of 400,000 active. Potency, µM (series often up to 46.1 µM), hits mostly cytotoxic; also: nearly all actives have a fitted effect of over 60% in size
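Cytotoxicity toward P-gp-expressing KB-V1 cells was determined as loss of CellTiter-Glo luminescence after 72 h at 37 degrees C. Compounds were tested in quantitative HTS format across a concentration range, with curves fitted to normalized data.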
SW480 rereplic: A quantitative high throughput screen for small molecules that induce DNA re-replication in SW480 colon adenocarcinoma cells; SW480 DNA re-replication, Hoechst DNA content imaging, 48 h; Potency, µM (series often up to 46.1 µM), hits mostly activators; 1.8% of 340,000 active; AID 624297, 2012; also: nearly all actives have a fitted effect of over 55% in size
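Quantitative HTS format with DMSO vehicle controls; 48 hr drug incubation at 37 C, then 40 min Hoechst staining and scanning imager measurement at 405 nm excitation.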
MCF10A rerep: A quantitative high throughput screen for small molecules that induce DNA re-replication in MCF 10a normal breast cells; Potency, µM (highest dose often 46.1 µM), usual class: activators; AID 624296, 2012; MCF 10A DNA re-replication, Hoechst nuclear intensity, 48 h; 2.9% of 350,000 active; also: nearly all actives have a fitted effect of over 50% in size
ELG1 DNA repair: qHTS screen for small molecules that inhibit ELG1-dependent DNA repair in human embryonic kidney (HEK293T) cells expressing luciferase-tagged ELG1; 2.3% of 330,000 active; HEK293T ELG1-luciferase reporter, luminescence, 16 h; DNA damage induced by 5-fluorouridine; Potency, µM (highest dose often 46.1 µM), usual class: inhibitors; also: nearly all actives have a fitted effect of over 55% in size
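Overnight (16 hr) co-exposure of 2,000 cells/well to 5-fluorouridine and compound at 37 °C preceded detection. Luciferase was quantified via ONE-Glo luminescence; loss of signal denotes inhibition.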
Numbers stand for hits; i = inactive; ? = inconclusive; nt = not tested or not shown; [ ] = another dose, or the depositor's remark. An excerpt weighted towards active compounds, which were near 8.2% of everything screened. Calls follow the shape of the dose curve; as a rule, active = well fitted curve in the direction sought with a large enough effect; inconclusive = small, poorly fitted or top-dose-only effect, or another doubt; inactive = no such curve, though single readings can be large; an effect the other way counts as inactive or inconclusive.

SMILES	KB-3-1 tox	KB-V1 cytotox	SW480 rereplic	MCF10A rerep	ELG1 DNA repair
Cc1cccc(OC(=O)c2cc(-c3ccc4c(c3)OCCO4)on2)c1	i	i	nt	nt	nt
Cc1ccc(-c2nc(C)c(CCNC(=O)c3cccs3)s2)cc1	i	?	nt	nt	nt
CCn1c(SCC(=O)Nc2nccs2)nnc1-c1ccc(S(=O)(=O)N2CCCCC2)cc1	i	i	i	i	21µM
C=CCN1C(=O)C(O)(CC(=O)c2ccco2)c2cc(Br)ccc21 (centres undefined)	i	?	13µM	?	i
O=C(c1cccnc1)N1CCN(Cc2ccc3ccccc3c2)CC1	?	?	i	18.4µM	i
Cc1ccc(SCCC(=O)N/N=C/c2ccccc2O)cc1	?	?	?	i	i
CC(C)(C)c1ccc(C(=O)OCc2c(-c3ccccc3)ncc3ccccc23)cc1	i	i	i	i	i
CCOCCCNC(=O)/C(C#N)=C/c1cc(OC)c(O)c([N+](=O)[O-])c1	7.3µM	5.8µM	?	4.6µM	i
Cc1ccc(-c2nnc(CSc3nnc(COc4ccccc4)n3-c3ccc(C)cc3)o2)cc1	i	?	?	23µM	?
COc1ccc(N2C(=O)CC2(/C=C/c2ccccc2OC)C(=O)NC2CCCC2)cc1 (centres undefined)	?	3.7µM	i	i	i
Clc1ccc(/C=N/Nc2nnc(Cl)c3ccccc23)cc1	i	i	i	i	?
CCOc1ccc(C(Nc2cccnc2)c2cc(Cl)c3cccnc3c2O)cc1 (centres undefined)	?	i	?	?	i
COc1nc(-c2ccc(C)cc2)ccc1-c1noc(-c2cccnc2)n1	i	i	i	21µM	i
COc1ccc(C(=O)NN/C=C/C(=O)c2ccc(Br)cc2)cc1	i	i	nt	nt	nt
Cc1ccc(C(=O)C2CCN(CC(=O)Nc3ccc(N(C)C)cc3)CC2)cc1	i	i	i	i	?
COCCn1c(C)cc(C(=O)COc2ccc(C)nc2[N+](=O)[O-])c1C	i	i	?	?	i
COc1cccc(/C=N/NC(=S)NC2CC3CCC2C3)c1OC (centres undefined)	i	i	i	i	?
Cc1ccc(NC(=O)C(C)Sc2nc(=O)cc(N)n2-c2cccc(C)c2)cc1 (centres undefined)	i	i	nt	nt	nt
Cn1c(CN2CCOCC2)nc2cc(NC(=O)COc3ccccc3)ccc21	i	16.4µM	i	i	?
CCN(CC(=O)NCc1ccc(Cl)cc1)C(=O)COc1cccc(Cl)c1	i	i	?	?	i
COc1ccc(Cl)cc1NC(=O)CSc1nc(Nc2ccccc2)nc(N2CCOCC2)n1	i	i	?	i	i
Cc1cccc(CSc2ncnc3c2cnn3Cc2ccccc2)c1	?	14.6µM	i	?	i
COc1ccc(-c2c(C)nn3c(N)c(C#N)cnc23)cc1OC	i	9.2µM	i	i	i
Nc1ncnc2c1ncn2[C@@H]1O[C@H](CO)[C@@H](O)[C@@H]1O	i	i	i	7.31µM	nt
COc1ccc(S(=O)(=O)N(CC(=O)N2CCN(c3ccccc3OC)CC2)c2ccccc2)cc1	?	?	i	i	21µM
SMILES	KB-3-1 tox	KB-V1 cytotox	SW480 rereplic	MCF10A rerep	ELG1 DNA repair
COc1cc(OC)c2c(-c3cccc(-c4ccc(OC)c(OC)c4)c3)cc(=O)oc2c1	i	i	2.1µM	1.3µM	?
Cc1nn2c(C)c(C(=O)NC(C)(C)C)cnc2c1-c1ccc(F)cc1	i	i	nt	nt	nt
C[C@@H]1C[C@H]2[C@@H]3CCC4=CC(=O)C=C[C@]4(C)[C@@]3(F)C(O)C[C@]2(C)[C@@]1(O)C(=O)CO (some centres undefined)	i	i	nt	nt	nt
COc1ccc(NC(=O)CSc2nc3ccccc3nc2N2CCCC2)cc1	i	i	i	i	?
CCOC(=O)c1c(SCC(=O)Nc2nccs2)nc(C)c(C)c1C	nt	nt	i	16µM	?
CCCCCc1ccc(C2=NNC(=O)CC2)cc1	?	i	i	i	?
O=C(CSc1nnc(-c2cccnc2)n1-c1ccccc1)N1CCN(c2ccc(F)cc2)CC1	i	?	i[9.22 µM]	i	?
Cc1ccc(-c2nn(CC(=O)NCc3cc(-c4nn(C)c(=O)c5ccccc45)ccc3C)c(=O)c3ccccc23)cc1	23µM	7.3µM	6.5µM	9.2µM	i
COc1cccc2[nH]c(C(=O)NCc3ccccc3)cc12	i	i	i	i	20.6µM
O=C1NC(=Nc2cccnc2)S/C1=C\c1cccc(F)c1	i	i	i	?	i
CC(=O)Nc1nonc1-c1nnc(SCC(=O)Nc2cccc(C)c2C)n1-c1ccccc1	i	i	nt	nt	nt
COc1cc(OC)cc(C(=O)Nc2ccc(NC(=O)c3ccco3)c(C)c2)c1	i	?	i	i	?
Cc1ccc(CN2C(=O)CSC2c2ccccc2F)cc1 (centres undefined)	i	i	i	i	i
COc1ccc(NC(=O)/C(Cl)=C(/Cl)S(=O)Cc2ccc(Cl)cc2)cn1 (centres undefined)	7.3µM	5.8µM	?	?	?
COc1ccccc1CN(C(=O)CNC(=O)c1ccco1)C(C(=O)NCC1CCCO1)c1ccc(OC)c(OC)c1 (centres undefined)	i	?	i	i	i
COc1ccc(-c2csc(Nc3ccc(S(N)(=O)=O)cc3)n2)cc1	?	i	?	10.3µM	16.4µM
COc1ccc(-c2cn3cc(Cl)ccc3n2)cc1OC	i	16µM	i	i	?
O=C(CCC(=O)N1CCOc2ccccc21)Nc1ccccc1Cl	i	i	i	i	i
CC(C)(CNC(=O)c1cc([N+](=O)[O-])ccc1N1CCC(Cc2ccccc2)CC1)N1CCOCC1	?	i	i	i	21µM
COc1ccc(CCC(C)NCC2CCCCC2)cc1 (centres undefined)	?	21µM	?	?	i
CCOC(=O)c1ccc(NC(=O)CN2Cc3ccccc3C2=O)cc1	i	i	nt	nt	nt
Cc1ccc(-n2nc(-c3ccc(F)cc3)c3cnc4cc5c(cc4c32)OCO5)cc1C	i	i	nt	nt	nt
CCOC(=O)N1CCN(C(=O)c2ccc(Oc3ccc([N+](=O)[O-])cc3)cc2)CC1	i	7.31µM	i	i	?
Oc1ccc(CN2CCc3ccccc3C2)c2cccnc12	4.61µM	?	?	2.31µM	nt
COc1cccc(-c2csc(N3CCN(C(=O)Nc4ccccc4Cl)CC3)n2)c1	i	i	i	i	i
